# Screens (PubChem BioAssay)
# Only some compounds are listed: those with a hit (about 12% of all), similar ones and a draw of the others.
# CHX counter = affects cycloheximide protein synthesis inhibition readout, counter-screen. cell reporter, cycloheximide protein synthesis inhibition counterscreen. max response, %. 12% of 300,000 active; in the data active = max response mostly above about 13%, no sharp cut-off; inactive = mostly below about 14%; also: read at 38.3 µM for the half of the compounds with a filed dose; 0% is about no effect
# Shiga toxin inh = blocks Shiga toxin action in Vero cells; Vero cells, Shiga toxin protein synthesis inhibition reporter; inhibition, % at 38.7 µM; 9.2% of 290,000 active; AID 2315; in the data active = inhibition mostly above about 28%, no sharp cut-off; inactive = mostly below about 43%; also: 0% is about no effect
# Lassa entry inh = inhibitors of Lassa virus binding or cell entry; Lassa virus pseudotype entry inhibition, cell reporter; Potency, µM (titrated, usually from 37.9 µM), without a hit: at the top dose activity change, negative = inhibition, usual class: inhibitors; 1.2% of 300,000 active; AID 540256; calls by dose curve; tested in HEK293 cells; also: potency is read from the fitted curve at half-maximal effect; % is scaled to controls: 0 for no effect and ±100 for the full control effect; nearly all actives have a fitted effect of over 50% in size
# Marburg entry inh = inhibitors of Marburg virus binding or cell entry; 1.8% of 300,000 active; Potency, µM (doses to about 37.8 µM), without a hit: at the top dose activity change, negative = inhibition, hits mostly inhibitors; Marburg virus pseudotyped entry inhibition, cell reporter; AID 540276; calls by dose curve; tested in HEK293 cells; also: potency is read from the fitted curve at half-maximal effect; % is scaled to controls: 0 for no effect and ±100 for the full control effect
# * marks the source's active call; other numbers are inactive results; u = inconclusive; x = no result given; ! = not confirmed by another sample; [ ] = dose if it differs, or a comment.
SMILES,CHX counter,Shiga toxin inh,Lassa entry inh,Marburg entry inh
Cc1ccc(C(=O)Cn2c(C(=O)OCCO)cc3ccccc32)cc1,0,-5,u,u
COc1ccc(OCC(=O)Nc2ccccc2O)cc1,36*,75*,u,13%
CCCCOc1ccc(CN2CCCCC2)cc1,17*,45*,11%,u
CCCCN(CC)C(=O)Cn1c(=O)sc2ccccc21,-4,-20,-11%,u
O=C(COc1cccc(NC(=O)c2cccc([N+](=O)[O-])c2)c1)c1ccc(Br)cc1,13,7,22µM*,u
N#CC(=NCc1cccnc1)C1=C(O)c2ccccc2C1=O,2,-12,-17%[46.1 µM],4%[46.1 µM]
O=S(=O)(Cc1ccc(Cl)cc1)NCc1ccc2c(c1)OCO2,-2,3,x,x
COc1ccc(COC(=O)NN=C2C[C@@H](O)[C@@H](O)[C@@H]3[C@H]4C(=O)N(c5cccc(Oc6ccccc6)c5)C(=O)[C@@H]4CC[C@H]23)cc1,x,x,u,9%[14.2 µM]
CCn1c(SCC(=O)Nc2ccc(N(C)C)cc2)nnc1-c1ccco1,13,28,0%,10%[46.1 µM]
CCc1ccc(-c2cc3c(=O)n(CC(=O)N4CCCCCC4)nc(C)n3n2)cc1,2,2,22%[46.1 µM],15%[46.1 µM]
COC(=O)c1ccccc1NC(=O)c1nc(S(=O)(=O)Cc2ccccc2)ncc1Cl,-10,-2,x,x
CC(C)Oc1ccccc1C1(c2ccccc2)NC(=O)NC1=O (configuration not stated),-1,x,x,x
O=c1c2cccc(Cl)c2nc2n1Cc1ccccc1-2,18*,28,u,u
Cc1cc(C)c(C)c(S(=O)(=O)NCc2ccc(C(=O)N3CCN(C)CC3)cc2)c1C,4,-14,-18%,-14%
O=c1sc(N2CCN(c3ccccc3F)CC2)nc2ccsc12,37*,56*,x,x
CCN(CC)S(=O)(=O)c1ccc(C)c(NC(=S)N2CCN(Cc3ccc4c(c3)OCO4)CC2)c1,3,-5,u,u
O=[N+]([O-])c1ccc2nc(CCCc3nc4ccc([N+](=O)[O-])cc4[nH]3)[nH]c2c1,15,53*,21%[46.1 µM],5%[46.1 µM]
O=C(CSc1ccc(C(F)(F)F)cn1)Nc1ccccc1,-2,-9,5%,12%
CCC(=O)Nc1ccc(NC(=O)c2ccco2)cc1,25*,57*,u,-31%
O=C(NS(=O)(=O)Oc1ccccc1F)OC[C@@H]1CCCN2CCCCC12 (some centres not stated),-5,-8,7%[46.1 µM],-3%[46.1 µM]
CN1CCN(C(=O)C2CC(c3ccc(F)cc3)=NO2)CC1 (configuration not stated),15,34,x,x
O=C(N/N=C/c1ccco1)c1ccc(OCc2ccccc2)cc1,11*,1,16%,10%
CC(C)C1Cc2c(sc(NC(=S)NC(=O)c3ccccc3)c2C#N)CO1 (configuration not stated),-4,-7,x,x
CCCC(=O)Nc1ccc(NC(=O)c2ccccc2F)cn1,16*,24,x,x
Cc1cccn2cc(COc3cccc([N+](=O)[O-])c3)nc12,22*,61*,0%[46.1 µM],2%[46.1 µM]
SMILES,CHX counter,Shiga toxin inh,Lassa entry inh,Marburg entry inh
COc1ccc(NC(=O)CCC(=O)c2cccs2)cc1S(=O)(=O)Nc1ccccc1Cl,12,47*,u,u
COC(=O)c1ccccc1NC(=O)CCCn1nc([N+](=O)[O-])c(Br)c1C,4,23,x,x
COCCCNC(=O)c1ccc(OC)c(OC2CCN(C(C)C)CC2)c1,-2,-2,x,x
O=C(COC(=O)c1ccccn1)Nc1nc(-c2cccc([N+](=O)[O-])c2)cs1,18*,29,1%,-1%[46.1 µM]
COc1ccc(-c2nnc(SCc3cc(=O)c4cc(C)cc(C)c4[nH]3)n2C)cc1,x,x,-23%[46.1 µM],x
Cc1ccc(CNC(=O)C2(C)Oc3ccccc3NC2=O)cc1 (configuration not stated),-2,-9,-10%,14%[46.1 µM]
COc1ccc(CNC(=O)COc2ccc(S(=O)(=O)N3CCCCC3)cc2Cl)cc1,-3,-3,13µM*,u
S=C1c2ccccc2CN1c1ccccc1,60*,75*,3%,-5%
Cc1ccc(C2=NN3C(C2)c2ccccc2OC32C(=O)Nc3ccccc32)cc1 (configuration not stated),42*,78*,-18%,-27%
O=C(Nc1nc2c(s1)CN(Cc1ccccc1)CC2)c1c(F)cccc1F,30*,42*,1%,u
Cn1cc(Br)c(C(=O)NNC(=O)c2ccc(Cl)cc2)n1,39*,35,0%,u
O=C(N/N=C/c1cccs1)c1cnccn1,13,32*,10%,u
COC(=O)C(C(=O)OC)C(C[N+](=O)[O-])c1ccc(O)c(OC)c1 (configuration not stated),-7,-7,-3%,-21%
CC(C)c1ccc(NC(=O)C2CC3CCC2C3)cc1 (configuration not stated),53*,86*,u,u
O=C(CSc1nc2ccccc2c(=O)n1Cc1ccco1)Nc1cccc(O)c1,19*,43,26%,-14%[46.1 µM]
COc1ccc(OC)c(NC(=O)CC2SC(=Nc3ccc(F)cc3)N(CCC3=CCCCC3)C2=O)c1 (configuration not stated),13*,-1,u,u
COc1ccc2c(c1)C(=O)CC(c1ccccc1F)O2 (configuration not stated),13*,36*,-18%,5%
COC(=O)CSc1nc(NC(C)(C)C)nc(N(C)C)n1,33*,107,-22%,-4%[46.1 µM]
O=C(CSc1nnc(-c2ccc(O)cc2)o1)Nc1ccccc1,28*,61*,u,u
COc1ccc(-n2nc(C(=O)O)cc2-c2ccccc2)cc1,-3,-2,x,x
COc1ccc(/C=C2\N=C(SC)N(c3ccccc3OC)C2=O)cc1,25*,33,x,x
CN(C)c1ccc(C(=O)OCC(=O)N2CCCC2)cc1,32*,53*,-3%,u
CCC1CCCCN1CCCNC(=O)Cn1cnc2sc(C)c(S(=O)(=O)N3CC(C)CC(C)C3)c2c1=O (configuration not stated),-4,-3,5%,-24%[46.1 µM]
COc1ccc(-c2c(C3C4C=CCC(C)C4C(=O)N3Cc3ccccc3)ccc3ccccc23)cc1 (configuration not stated),1,5,x,x
CCOC(=O)COn1c(=O)c(-c2cc3ccccc3o2)[n+]([O-])c2ccccc21,72*,172*,u,-24%[46.1 µM]
SMILES,CHX counter,Shiga toxin inh,Lassa entry inh,Marburg entry inh
O=C(CCN1C(=O)/C(=C\c2ccccc2Cl)SC1=S)Nc1cccnc1,-4,0,15%,18%
C=CCNC(=S)Nc1c(C(=O)OC)[nH]c2cc(OC)ccc12,19*,30,x,x
COc1c(/C=N/Nc2nc(N3CCCCC3)nc(N3CCCCC3)n2)cccc1[N+](=O)[O-],-2,8,-18%,u
O=[N+]([O-])c1cccc(C=NNc2ccc3ccccc3n2)c1O,x,x,2.5µM*,2.2µM*
O=C(Nc1ccc(O)cc1)c1ccc(NC(=O)c2cccs2)cc1,38*,87*,u,u
COc1ccc(-n2ncc3c(NCc4ccco4)ncnc32)cc1,39*,90*,-21%,u
O=C(CCSc1nc(-c2ccco2)cc(C(F)(F)F)n1)NCCc1ccccc1,33*,54,u,u
CCOC(=O)C(=O)CC(=O)c1ccc2c(c1)OCCO2,30*,51,x,x
Cc1ccc(C)c(N2CCN(C(=O)C3CCCCN3S(=O)(=O)c3ccc(F)cc3)CC2)c1 (configuration not stated),-5,-1,-25%,10µM*!
O=C1NC(=O)/C(=C\c2ccc(OCc3cnc(Cl)s3)cc2)S1,-3,-4,-8%,7%[46.1 µM]
CCOC(=O)c1ccc(NC(=O)C(=O)NCC2CCCO2)cc1 (configuration not stated),11,74,8%,u
O=C(Nc1ccc2c(c1)oc1ccccc12)N1CCOCC1,52*,84*,u,2%
